From publication PMC11006913 come the findings set out here.

Changes are numbered by the printed parent chain.

Holding throughout (test): PBM; 200 nM protein, PBS
Common to all, as to conditions: dsDNA, one strand shown

Test [1] addresses SHOX (Homo sapiens, UniProt O15266 103-189).
The target of test [2] is T1, VENTX (Homo sapiens, UniProt O95231 78-163, R121Q).
T1 sequence: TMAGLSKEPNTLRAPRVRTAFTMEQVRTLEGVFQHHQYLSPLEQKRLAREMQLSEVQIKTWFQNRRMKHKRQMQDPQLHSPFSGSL

Test [3] concerns the target HOXC9 (Homo sapiens, UniProt P31274 178-260, K195R).
Test [4] concerns the target T2, VENTX (Homo sapiens, UniProt O95231 78-163).
T2 sequence: T1 sequence with Q44R

The target in test [5] is T3, VENTX (Homo sapiens, UniProt O95231 78-163, Y115F).
T3 sequence: T1 sequence with Y38F, Q44R

The target of test [6] is HOXC9 (Homo sapiens, UniProt P31274 178-260).
Test [7] has as its target SHOX (Homo sapiens, UniProt O15266 103-189, R173C).
The target of test [8] is HOXC9 (Homo sapiens, UniProt P31274 178-260, R193K).
The target of test [9] is HOXC9 (Homo sapiens, UniProt P31274 178-260, R222W).
Test [10] deals with HOXA4 (Homo sapiens, UniProt Q00056 201-287, W262R).
Test [11] has as its target HOXA4 (Homo sapiens, UniProt Q00056 201-287).
Test [12] addresses HOXA4 (Homo sapiens, UniProt Q00056 201-287, W262F).
Test [13] concerns the target HOXB9 (Homo sapiens, UniProt P17482 171-250, T197M).
Test [14] deals with HOXC10 (Homo sapiens, UniProt Q9NYD6 254-340).
Test [15] has as its target HOXB9 (Homo sapiens, UniProt P17482 171-250).
For test [16], the target named is HOXC10 (Homo sapiens, UniProt Q9NYD6 254-340, K271E).
Test [17] addresses HOXB9 (Homo sapiens, UniProt P17482 171-250, R186Q).
Test [18] has as its target T4, SIX6 (Homo sapiens, UniProt O95475 114-200, L167I).
T4 sequence: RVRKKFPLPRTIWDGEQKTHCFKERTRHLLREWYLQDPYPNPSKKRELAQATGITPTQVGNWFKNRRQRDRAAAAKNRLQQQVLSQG

Test [19] concerns the target T5, SIX6 (Homo sapiens, UniProt O95475 114-200, L143V).
T5 sequence: T4 sequence with L30V, I54L

The target of test [20] is T6, SIX6 (Homo sapiens, UniProt O95475 114-200, H141N).
T6 sequence: T4 sequence with H28N, I54L

For test [21], the target named is T7, SIX6 (Homo sapiens, UniProt O95475 114-200, T165P).
T7 sequence: T4 sequence with T52P, I54L

The target of test [22] is T8, SIX6 (Homo sapiens, UniProt O95475 114-200, L167M).
T8 sequence: T4 sequence with I54M

Test [23] deals with T9, SIX6 (Homo sapiens, UniProt O95475 114-200, L143M).
T9 sequence: T4 sequence with L30M, I54L

The target in test [24] is T10, SIX6 (Homo sapiens, UniProt O95475 114-200, L143I).
T10 sequence: T4 sequence with L30I, I54L

Test [25] deals with T11, SIX6 (Homo sapiens, UniProt O95475 114-200, T165G).
T11 sequence: T4 sequence with T52G, I54L

The target in test [26] is T12, SIX6 (Homo sapiens, UniProt O95475 114-200, T139Q).
T12 sequence: T4 sequence with T26Q, I54L

In test [27] the target is T13, SIX6 (Homo sapiens, UniProt O95475 114-200, T165A).
T13 sequence: T4 sequence with T52A, I54L

In test [28] the target is T14, SIX6 (Homo sapiens, UniProt O95475 114-200, L167V).
T14 sequence: T4 sequence with I54V

Test [29] deals with T15, SIX6 (Homo sapiens, UniProt O95475 114-200).
T15 sequence: T4 sequence with I54L

The target of test [30] is T16, SIX6 (Homo sapiens, UniProt O95475 114-200, T165I).
T16 sequence: T4 sequence with T52I, I54L

The target in test [31] is HOXA7 (Homo sapiens, UniProt P31268 116-202).
Test [32] concerns the target HOXA2 (Homo sapiens, UniProt O43364 129-215, R185T).
Test [33] has as its target ALX3 (Homo sapiens, UniProt O95076 139-225, N203Q).
Test [34] deals with HOXD13 (Homo sapiens, UniProt P35453 263-343, T313R).
In test [35] the target is HOXA2 (Homo sapiens, UniProt O43364 129-215, R185K).
Test [36] has as its target HOXD13 (Homo sapiens, UniProt P35453 263-343).
For test [37], the target named is ALX3 (Homo sapiens, UniProt O95076 139-225).
The target of test [38] is VAX1 (Homo sapiens, UniProt Q5SQQ9 86-172).
In test [39] the target is ALX3 (Homo sapiens, UniProt O95076 139-225, L168Q).
The target in test [40] is HOXD13 (Homo sapiens, UniProt P35453 263-343, T313A).
Test [41] has as its target ALX3 (Homo sapiens, UniProt O95076 139-225, L168V).
Test [42] deals with VAX1 (Homo sapiens, UniProt Q5SQQ9 86-172, T142I).
In test [43] the target is HOXA2 (Homo sapiens, UniProt O43364 129-215, Y150S).
Test [44] has as its target HOXA7 (Homo sapiens, UniProt P31268 116-202, W177C).
The target in test [45] is ALX3 (Homo sapiens, UniProt O95076 139-225, N203S).
For test [46], the target named is HOXA2 (Homo sapiens, UniProt O43364 129-215).
Test [47] deals with VAX1 (Homo sapiens, UniProt Q5SQQ9 86-172, K157R).
VAX1 (Homo sapiens, UniProt Q5SQQ9 86-172, K157R), sequence (Q5SQQ9 86-172 K157R): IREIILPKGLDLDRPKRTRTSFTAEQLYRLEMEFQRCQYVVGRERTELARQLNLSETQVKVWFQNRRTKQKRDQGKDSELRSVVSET

SHOX (Homo sapiens, UniProt O15266 103-189), sequence (O15266 103-189): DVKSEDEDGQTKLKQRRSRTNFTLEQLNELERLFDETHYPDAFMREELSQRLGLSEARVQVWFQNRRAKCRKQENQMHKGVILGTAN
SHOX (Homo sapiens, UniProt O15266 103-189, R173C), sequence (O15266 103-189 R173C): as the sequence (O15266 103-189) above, with R71C counted along it
HOXC9 (Homo sapiens, UniProt P31274 178-260, R222W), sequence (P31274 178-260 R222W): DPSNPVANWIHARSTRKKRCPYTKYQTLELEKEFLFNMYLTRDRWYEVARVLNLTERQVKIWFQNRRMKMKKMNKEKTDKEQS
HOXB9 (Homo sapiens, UniProt P17482 171-250, T197M), sequence (P17482 171-250 T197M): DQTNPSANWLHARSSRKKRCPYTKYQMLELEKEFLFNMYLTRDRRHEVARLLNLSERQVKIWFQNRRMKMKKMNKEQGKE
HOXC9 (Homo sapiens, UniProt P31274 178-260, K195R), sequence (P31274 178-260 K195R): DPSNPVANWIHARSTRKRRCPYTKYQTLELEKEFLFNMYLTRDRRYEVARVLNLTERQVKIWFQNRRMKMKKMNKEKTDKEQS
HOXC9 (Homo sapiens, UniProt P31274 178-260), sequence (P31274 178-260): as the sequence (P31274 178-260 R222W) above, with W45R counted along it
HOXC9 (Homo sapiens, UniProt P31274 178-260, R193K), sequence (P31274 178-260 R193K): as the sequence (P31274 178-260 R222W) above, with R16K, W45R counted along it
HOXB9 (Homo sapiens, UniProt P17482 171-250), sequence (P17482 171-250): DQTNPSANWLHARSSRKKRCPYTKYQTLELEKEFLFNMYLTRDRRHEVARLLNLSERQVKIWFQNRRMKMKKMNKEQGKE
HOXB9 (Homo sapiens, UniProt P17482 171-250, R186Q), sequence (P17482 171-250 R186Q): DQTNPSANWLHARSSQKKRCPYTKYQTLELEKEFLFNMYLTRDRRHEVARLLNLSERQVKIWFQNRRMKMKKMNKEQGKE
HOXA2 (Homo sapiens, UniProt O43364 129-215), sequence (O43364 129-215): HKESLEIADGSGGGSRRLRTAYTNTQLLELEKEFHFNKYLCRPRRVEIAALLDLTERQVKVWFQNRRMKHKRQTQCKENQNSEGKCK
ALX3 (Homo sapiens, UniProt O95076 139-225, N203Q), sequence (O95076 139-225 N203Q): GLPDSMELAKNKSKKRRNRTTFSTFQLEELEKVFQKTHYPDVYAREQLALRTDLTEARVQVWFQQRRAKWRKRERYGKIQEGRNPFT
HOXD13 (Homo sapiens, UniProt P35453 263-343, T313A), sequence (P35453 263-343 T313A): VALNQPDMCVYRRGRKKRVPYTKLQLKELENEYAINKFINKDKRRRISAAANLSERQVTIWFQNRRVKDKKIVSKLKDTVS
HOXC10 (Homo sapiens, UniProt Q9NYD6 254-340, K271E), sequence (Q9NYD6 254-340 K271E): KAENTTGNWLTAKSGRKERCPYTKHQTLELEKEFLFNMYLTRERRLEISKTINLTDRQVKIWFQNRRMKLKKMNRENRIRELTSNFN
HOXA7 (Homo sapiens, UniProt P31268 116-202), sequence (P31268 116-202): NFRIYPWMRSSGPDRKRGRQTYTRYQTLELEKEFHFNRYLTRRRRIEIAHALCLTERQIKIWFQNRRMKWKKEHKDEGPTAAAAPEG
ALX3 (Homo sapiens, UniProt O95076 139-225, L168Q), sequence (O95076 139-225 L168Q): as the sequence (O95076 139-225 N203Q) above, with L30Q, Q65N counted along it
ALX3 (Homo sapiens, UniProt O95076 139-225, L168V), sequence (O95076 139-225 L168V): as the sequence (O95076 139-225 N203Q) above, with L30V, Q65N counted along it
HOXC10 (Homo sapiens, UniProt Q9NYD6 254-340), sequence (Q9NYD6 254-340): as the sequence (Q9NYD6 254-340 K271E) above, with E18K counted along it
VAX1 (Homo sapiens, UniProt Q5SQQ9 86-172, T142I), sequence (Q5SQQ9 86-172 T142I): as the sequence (Q5SQQ9 86-172 K157R) above, with T57I, R72K counted along it
HOXA2 (Homo sapiens, UniProt O43364 129-215, R185K), sequence (O43364 129-215 R185K): as the sequence (O43364 129-215) above, with R57K counted along it
HOXA2 (Homo sapiens, UniProt O43364 129-215, Y150S), sequence (O43364 129-215 Y150S): as the sequence (O43364 129-215) above, with Y22S counted along it
HOXA4 (Homo sapiens, UniProt Q00056 201-287), sequence (Q00056 201-287): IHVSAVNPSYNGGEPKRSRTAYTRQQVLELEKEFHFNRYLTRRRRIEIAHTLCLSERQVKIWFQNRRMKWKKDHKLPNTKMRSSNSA
ALX3 (Homo sapiens, UniProt O95076 139-225, N203S), sequence (O95076 139-225 N203S): as the sequence (O95076 139-225 N203Q) above, with Q65S counted along it
HOXA4 (Homo sapiens, UniProt Q00056 201-287, W262F), sequence (Q00056 201-287 W262F): as the sequence (Q00056 201-287) above, with W62F counted along it
HOXD13 (Homo sapiens, UniProt P35453 263-343, T313R), sequence (P35453 263-343 T313R): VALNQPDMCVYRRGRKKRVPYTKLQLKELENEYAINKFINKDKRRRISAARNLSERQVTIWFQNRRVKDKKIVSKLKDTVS
HOXA2 (Homo sapiens, UniProt O43364 129-215, R185T), sequence (O43364 129-215 R185T): as the sequence (O43364 129-215) above, with R57T counted along it
VAX1 (Homo sapiens, UniProt Q5SQQ9 86-172), sequence (Q5SQQ9 86-172): as the sequence (Q5SQQ9 86-172 K157R) above, with R72K counted along it
HOXD13 (Homo sapiens, UniProt P35453 263-343), sequence (P35453 263-343): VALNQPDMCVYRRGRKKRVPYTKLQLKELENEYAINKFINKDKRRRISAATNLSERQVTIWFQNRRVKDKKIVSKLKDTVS
ALX3 (Homo sapiens, UniProt O95076 139-225), sequence (O95076 139-225): as the sequence (O95076 139-225 N203Q) above, with Q65N counted along it
HOXA7 (Homo sapiens, UniProt P31268 116-202, W177C), sequence (P31268 116-202 W177C): as the sequence (P31268 116-202) above, with W62C counted along it
HOXA4 (Homo sapiens, UniProt Q00056 201-287, W262R), sequence (Q00056 201-287 W262R): as the sequence (Q00056 201-287) above, with W62R counted along it

Turning to CGTGAGAG, the binding signal in the test with SHOX [1] is 7.22 upbm affinity estimate (log intensity, higher = more binding, comparable within an allelic series); in the test with VENTX [2], 8.23 upbm affinity estimate (log intensity, higher = more binding, comparable within an allelic series); with HOXC9 [3], 9.74 upbm affinity estimate (log intensity, higher = more binding, comparable within an allelic series); with VENTX [4], 8.19 upbm affinity estimate (log intensity, higher = more binding, comparable within an allelic series); in the test with VENTX [5], 8.23 upbm affinity estimate (log intensity, higher = more binding, comparable within an allelic series); with HOXC9 [6], 9.82 upbm affinity estimate (log intensity, higher = more binding, comparable within an allelic series). In addition, the binding signal with SHOX [7] is 7.25 upbm affinity estimate (log intensity, higher = more binding, comparable within an allelic series); in the test with HOXC9 [8] it was 9.77 upbm affinity estimate (log intensity, higher = more binding, comparable within an allelic series); in the test with HOXC9 [9], 9.81 upbm affinity estimate (log intensity, higher = more binding, comparable within an allelic series).
On to AATAACGC, for which the binding signal in the test with SHOX [1] is 8.74 upbm affinity estimate (log intensity, higher = more binding, comparable within an allelic series); with HOXA4 [10], 10.2 upbm affinity estimate (log intensity, higher = more binding, comparable within an allelic series); with HOXA4 [11], 11.2 upbm affinity estimate (log intensity, higher = more binding, comparable within an allelic series); with HOXA4 [12] it was 10.4 upbm affinity estimate (log intensity, higher = more binding, comparable within an allelic series).
Turning to GAATTACA, the binding signal with SHOX [1] was 9.41 upbm affinity estimate (log intensity, higher = more binding, comparable within an allelic series).
As for CGCTGACC, the binding signal with SHOX [1] was 7.27 upbm affinity estimate (log intensity, higher = more binding, comparable within an allelic series); with HOXB9 [13], 8.61 upbm affinity estimate (log intensity, higher = more binding, comparable within an allelic series); with HOXC10 [14], 10.1 upbm affinity estimate (log intensity, higher = more binding, comparable within an allelic series); with HOXB9 [15], 8.64 upbm affinity estimate (log intensity, higher = more binding, comparable within an allelic series); in the test with SHOX [7], 7.24 upbm affinity estimate (log intensity, higher = more binding, comparable within an allelic series); with HOXC10 [16], 10.1 upbm affinity estimate (log intensity, higher = more binding, comparable within an allelic series). In addition, in the test with HOXB9 [17], the binding signal was 8.66 upbm affinity estimate (log intensity, higher = more binding, comparable within an allelic series).
ATATAGAG: the binding signal with SHOX [1] was 8.28 upbm affinity estimate (log intensity, higher = more binding, comparable within an allelic series).
Consider CCCCCGGG, for which the binding signal was 6.93 upbm affinity estimate (log intensity, higher = more binding, comparable within an allelic series) with SHOX [1]; 9.28 upbm affinity estimate (log intensity, higher = more binding, comparable within an allelic series) with HOXC9 [3]; 9.39 upbm affinity estimate (log intensity, higher = more binding, comparable within an allelic series) in the test with HOXC9 [6]; 6.97 upbm affinity estimate (log intensity, higher = more binding, comparable within an allelic series) in the test with SHOX [7]; 9.25 upbm affinity estimate (log intensity, higher = more binding, comparable within an allelic series) with HOXC9 [8]; 9.53 upbm affinity estimate (log intensity, higher = more binding, comparable within an allelic series) with HOXC9 [9].
In the case of GGGCCGAA, the binding signal in the test with SHOX [1] is 7.23 upbm affinity estimate (log intensity, higher = more binding, comparable within an allelic series); with SIX6 [18], 8.79 upbm affinity estimate (log intensity, higher = more binding, comparable within an allelic series); in the test with SIX6 [19], 8.79 upbm affinity estimate (log intensity, higher = more binding, comparable within an allelic series); with SIX6 [20], 8.73 upbm affinity estimate (log intensity, higher = more binding, comparable within an allelic series); with SIX6 [21], 8.89 upbm affinity estimate (log intensity, higher = more binding, comparable within an allelic series); with SIX6 [22] it was 8.8 upbm affinity estimate (log intensity, higher = more binding, comparable within an allelic series). Besides, the binding signal is 8.64 upbm affinity estimate (log intensity, higher = more binding, comparable within an allelic series) with SIX6 [23]; 8.74 upbm affinity estimate (log intensity, higher = more binding, comparable within an allelic series) with SIX6 [24]; 8.79 upbm affinity estimate (log intensity, higher = more binding, comparable within an allelic series) with SIX6 [25]; 8.8 upbm affinity estimate (log intensity, higher = more binding, comparable within an allelic series) with SIX6 [26]; 8.73 upbm affinity estimate (log intensity, higher = more binding, comparable within an allelic series) with SIX6 [27]; 7.18 upbm affinity estimate (log intensity, higher = more binding, comparable within an allelic series) with SHOX [7]. The binding signal was 8.77 upbm affinity estimate (log intensity, higher = more binding, comparable within an allelic series) in the test with SIX6 [28]; 8.68 upbm affinity estimate (log intensity, higher = more binding, comparable within an allelic series) in the test with SIX6 [29]; 8.82 upbm affinity estimate (log intensity, higher = more binding, comparable within an allelic series) in the test with SIX6 [30].
As for CCCACGGC, the binding signal is 6.91 upbm affinity estimate (log intensity, higher = more binding, comparable within an allelic series) with SHOX [1]; 7.88 upbm affinity estimate (log intensity, higher = more binding, comparable within an allelic series) in the test with VENTX [2]; 8.38 upbm affinity estimate (log intensity, higher = more binding, comparable within an allelic series) in the test with HOXB9 [13]; 7.71 upbm affinity estimate (log intensity, higher = more binding, comparable within an allelic series) with VENTX [4]; 8.48 upbm affinity estimate (log intensity, higher = more binding, comparable within an allelic series) in the test with HOXA7 [31]; 7.87 upbm affinity estimate (log intensity, higher = more binding, comparable within an allelic series) in the test with VENTX [5]. In addition, the binding signal with HOXA2 [32] was 7.17 upbm affinity estimate (log intensity, higher = more binding, comparable within an allelic series); in the test with HOXB9 [15] it was 8.1 upbm affinity estimate (log intensity, higher = more binding, comparable within an allelic series); with ALX3 [33], 7.69 upbm affinity estimate (log intensity, higher = more binding, comparable within an allelic series); with HOXD13 [34], 9.39 upbm affinity estimate (log intensity, higher = more binding, comparable within an allelic series); in the test with SHOX [7] it was 7.08 upbm affinity estimate (log intensity, higher = more binding, comparable within an allelic series); with HOXA2 [35], 10 upbm affinity estimate (log intensity, higher = more binding, comparable within an allelic series). For the same sequence, the binding signal was 9.4 upbm affinity estimate (log intensity, higher = more binding, comparable within an allelic series) with HOXD13 [36]; 7.64 upbm affinity estimate (log intensity, higher = more binding, comparable within an allelic series) with ALX3 [37]; 6.92 upbm affinity estimate (log intensity, higher = more binding, comparable within an allelic series) with VAX1 [38]; 7.79 upbm affinity estimate (log intensity, higher = more binding, comparable within an allelic series) with ALX3 [39]; 9.58 upbm affinity estimate (log intensity, higher = more binding, comparable within an allelic series) with HOXD13 [40]; 8.18 upbm affinity estimate (log intensity, higher = more binding, comparable within an allelic series) in the test with HOXB9 [17]. The binding signal with ALX3 [41] was 7.77 upbm affinity estimate (log intensity, higher = more binding, comparable within an allelic series); in the test with VAX1 [42], 6.93 upbm affinity estimate (log intensity, higher = more binding, comparable within an allelic series); with HOXA2 [43], 10.4 upbm affinity estimate (log intensity, higher = more binding, comparable within an allelic series); with HOXA7 [44], 8.45 upbm affinity estimate (log intensity, higher = more binding, comparable within an allelic series); with ALX3 [45] it was 7.71 upbm affinity estimate (log intensity, higher = more binding, comparable within an allelic series); with HOXA2 [46], 7.04 upbm affinity estimate (log intensity, higher = more binding, comparable within an allelic series). In the test with VAX1 [47], the binding signal is 6.78 upbm affinity estimate (log intensity, higher = more binding, comparable within an allelic series).
